LAP4 TOR yeast: modulators of TOR pathway LAP4-GFP in S. cerevisiae | GFP response vs DMSO, % at 10 µM | actives 0.34% (n = 320,000) | S. cerevisiae LAP4-GFP multiplex, flow cytometry GFP, 3 h; median GFP as percent of DMSO wells;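 active = GFP response vs DMSO above a set limit, about the screen mean plus 3 SD, cut at about 150% in these data; inconclusive = under 70 cell events counted for the yeast strain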
MEP2-GFP yeast: yeast TOR pathway MEP2-GFP modulation | S. cerevisiae MEP2-GFP strain, flow cytometry GFP, 3 h; 100% = DMSO control level | GFP response vs DMSO, % at 10 µM | actives 0.51% (n = 330,000) | AID 2016;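 active = GFP response versus DMSO above a set limit, roughly screen mean plus 3 SD, cut at about 180% in these data; inconclusive = fewer than 70 cells counted for a yeast strain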;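 note: median GFP fluorescence of the barcode-gated MEP2-GFP cells per well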
RPL19A TOR yeast: modulators of TOR pathway RPL19A-GFP in S. cerevisiae; S. cerevisiae RPL19A-GFP strain, flow cytometry, 3 h; stronger effect = lower value; percent response vs DMSO, % at 10 µM; actives 0.3% (n = 330,000); AID 2025;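 active = percent response vs DMSO below 50%; inconclusive = fewer than 70 events counted for the yeast strain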;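 note: median channel GFP fluorescence of the barcoded RPL19A-GFP strain; ratio of sample median GFP to plate DMSO average so 100% = DMSO; lower means less RPL19A-GFP as with rapamycin TOR inhibition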
AGP1-GFP MLPCN: yeast TOR pathway AGP1-GFP modulation | S. cerevisiae AGP1-GFP multiplex flow cytometry, 3 h; GFP as percent of DMSO wells | GFP response vs DMSO, % at 10 µM | actives 0.02% (n = 320,000);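 active = GFP response relative to DMSO above a set limit, near screen average plus 3 SD, cut at about 150% in these data; inconclusive = fewer than 70 cells counted for the yeast strain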;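 note: median GFP channel fluorescence of the gated AGP1 strain per well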
CIT2-GFP yeast: modulators of TOR pathway CIT2-GFP in S. cerevisiae. S. cerevisiae CIT2-GFP strain, flow cytometry, 3 h; 100 means same as DMSO wells. GFP response vs DMSO, % at 10 µM. actives 0.065% (n = 320,000). AID 2029;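 active = GFP response relative to DMSO above a set limit, near the screen mean plus 3 SD, cut at about 150% in these data; inconclusive = Fewer than 70 cells measured for a yeast strain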;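 note: ratio of well median GFP fluorescence to mean of DMSO wells on the plate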
* hit, by the source's call; ? = inconclusive; . = no result shown; [ ] = remark or other dose. Rows were chosen to be rich in hits. Some 0.93% of all compounds tested hit in one or more screens of this group.

SMILES | LAP4 TOR yeast | MEP2-GFP yeast | RPL19A TOR yeast | AGP1-GFP MLPCN | CIT2-GFP yeast
CC(C)(CC(=O)O)CC(=O)Nc1ccccc1Oc1ccccc1 | 56 | 249*[may fluoresce violet] | 41*[may fluoresce violet] | ? | ?
CCC12CC3CC(C1)CC(C(=O)O)(C3)C2 | 101 | 183*[may fluoresce violet] | 56 | 15 | ?
CCOc1ccc(-n2c(=O)c3sccc3n(CC(=O)NCC3CCCO3)c2=O)cc1 (stereo not drawn) | 98 | 103 | 103 | 110 | 108
Cc1ccc(NC(=O)C/C(N)=N/OC(=O)Nc2cccc(C)c2)cc1 | 100 | 110 | 99 | 99 | 106
CC(C#N)(Cc1ccccc1)Nc1ccccc1 (stereo not drawn) | 72 | ? | 17*[may fluoresce violet] | ? | ?
O=C(COC(=O)c1cc(Cl)ccc1[N+](=O)[O-])NCc1ccc(Cl)cc1Cl | 104 | 104 | 102 | 101 | 101
CCn1c(=O)n(CC)c2cc(N3CCCC3)c(NC(=O)c3c(F)cccc3F)cc21 | 99 | 112 | 102 | 104 | 101
C/C(=N\NC(=O)c1ccccc1Cl)c1ccccn1 | 98 | 95 | 99 | 105 | 106
Nc1ccc(-c2nc3ccc(N)cc3s2)cc1 | 97 | 290*[may fluoresce violet] | 90 | 25 | ?
COc1ccc(CNC2CCCCC2C)c(OC)c1 (stereo not drawn) | 91 | 148 | 45*[may fluoresce violet] | 32 | ?
CS(=O)(=O)N(CC(=O)NCCSCc1ccccc1Cl)c1ccc(F)cc1 | 95 | 111 | 108 | 108 | 118
Cc1cc(Nc2cccc(Cl)c2)nc(NCc2ccccc2)n1 | 96 | 98 | 102 | 97 | 100
CCCc1cc(=O)n(-c2nc3ccccc3s2)[nH]1 | 159* | 90 | 91 | 93 | 92
Cc1cccc(OCC(=O)Nc2ccc3c(C)cc(=O)oc3c2)c1 | 83 | 89 | 95 | 85 | 92
N#C/C(=C(\O)c1cc(Cl)sc1Cl)c1nc2ccccc2[nH]1 | 99 | 108 | 101 | 99 | 101
O=C(c1cccc(COc2ccc(Cl)cc2Cl)c1)N1CCN(c2ccccn2)CC1 | 162* | 101 | 91 | 89 | 87
O=C(Nc1cccc(Cl)c1N1CCCC1)c1ccc([N+](=O)[O-])o1 | 211* | 82 | 82 | 81 | 67
COc1cccc(CNC(=O)CN2c3cccc4cccc(c34)S2(=O)=O)c1 | 105 | 110 | 101 | 102 | 96
O=C(CN1CCS(=O)(=O)CC1)N/N=C/c1cccc(C(F)(F)F)c1 | 93 | 103 | 98 | 111 | 150*
Cc1nn(Cc2ccc(Cl)cc2)c(=O)n1N(C)c1ncc(C(F)(F)F)cc1Cl | 116 | 207* | 88 | . | 96
O=[N+]([O-])c1ccccc1Sc1nccn1Cc1ccccc1 | 91 | 90 | 85 | 87 | 83
O=C(O)Cc1ccc2c(c1)N(S(=O)(=O)c1cccs1)CC(C(=O)O)O2 (stereo not drawn) | 106 | 109 | 94 | 120 | 161*[may fluoresce green]
O=C(NC1=NCCS1)c1cccc(Br)c1 | 108 | 185*[may fluoresce violet] | 66 | 17 | ?
CCOC(=O)Cc1n[nH]c(=O)c2ccccc12 | 97 | 93 | 96 | 104 | 101
Cc1cc(NC(=O)c2ccc(Br)o2)ccc1NC(=O)c1ccco1 | 70 | 238*[may fluoresce violet] | 45*[may fluoresce violet] | ? | ?
SMILES | LAP4 TOR yeast | MEP2-GFP yeast | RPL19A TOR yeast | AGP1-GFP MLPCN | CIT2-GFP yeast
CC(=O)Oc1ccc(N2C(=O)C3C(C2=O)C2(C)C=CC3(C)O2)cc1 (stereo not drawn) | 262* | 87 | 84 | 82 | .
Cc1c(C(=O)Nc2ccc3nc(N4CCOCC4)sc3c2)oc2ccccc12 | 111 | 102 | 98 | 101 | 96
O=C(CN1C(=O)C2CC=CCC2C1=O)Nc1nnc(SCc2ccc(Cl)cc2)s1 (stereo not drawn) | 103 | ? | 15*[may fluoresce violet] | . | ?
Brc1cc(Br)c2nc(-c3cccs3)ccc2c1 | 151* | 91 | 94 | 85 | 74
CCCc1ccc(OC(=O)c2ccc(O)cc2Cl)cc1 | 120 | 96 | 95 | 86 | 80
Nc1c(C(=O)Nc2nc3ccccc3s2)sc2nc(-c3cccs3)ccc12 | 104 | 102 | 100 | 98 | 106
